The values below come from PubChem BioAssay.

Assay [1] concerns the target Sentrin-specific protease 8 (Homo sapiens) (UniProt Q96LD8). Nature of the assay: SENP8 protease inhibitors, retest, confirmation, biochemical, luminescence, single concentration (AID 488912;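 active = mean inhibition across replicates above about 50%, limit read from the data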). The note with it: Recombinant SENP8, Z-RLRGG-aminoluciferin luminescence, 60 min; at 12.5 µM; stronger effect = higher value.
Assay [2] concerns the target Sentrin-specific protease 6 (Homo sapiens) (UniProt Q9GZR1). The assay can be described thus: SENP6 protease inhibitors, confirmation, biochemical, luminescence, single concentration (AID 488915). The note with it: recombinant SENP6, Z-RLRGG-aminoluciferin luminescence; at 12.5 µM; stronger effect = higher value.
The target in assay [3] is Sentrin-specific protease 7 (Homo sapiens) (UniProt Q9BQF6). The assay can be described thus: SENP7 protease inhibitors, retest, confirmation, biochemical, luminescence, single concentration (AID 488917). The note with it: recombinant SENP7, Z-RLRGG-aminoluciferin luminescence, 40 min; at 12.5 µM; stronger effect = higher value.
Sequence of Sentrin-specific protease 7 (Homo sapiens) (Q9BQF6 706-1050 limits assumed): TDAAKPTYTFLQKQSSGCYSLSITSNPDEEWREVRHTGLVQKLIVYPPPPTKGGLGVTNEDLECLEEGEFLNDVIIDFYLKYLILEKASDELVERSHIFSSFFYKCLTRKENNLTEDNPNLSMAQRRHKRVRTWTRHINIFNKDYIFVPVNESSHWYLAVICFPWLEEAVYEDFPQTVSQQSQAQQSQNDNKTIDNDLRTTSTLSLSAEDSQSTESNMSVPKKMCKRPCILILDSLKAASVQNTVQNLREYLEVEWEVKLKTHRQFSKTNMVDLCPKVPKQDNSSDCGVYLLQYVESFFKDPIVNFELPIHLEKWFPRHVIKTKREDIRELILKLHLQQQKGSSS
The target in another assay is Caspase-3 (Homo sapiens) (UniProt P42574). The assay can be described thus: caspase-3 protease inhibitors, confirmation, selectivity assay for SENP inhibitor project, biochemical, single concentration (AID 488918;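 active = mean inhibition above about 50%, limit read from the data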;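 also: plate controls were enzyme with DMSO for no effect and wells without caspase-3 for full effect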). As to conditions: purified caspase-3, Z-DEVD-aminoluciferin luminescence, 60 min; at 12.5 µM; stronger effect = higher value.
Sequence of Caspase-3 (Homo sapiens) (P42574 28-227 limits assumed): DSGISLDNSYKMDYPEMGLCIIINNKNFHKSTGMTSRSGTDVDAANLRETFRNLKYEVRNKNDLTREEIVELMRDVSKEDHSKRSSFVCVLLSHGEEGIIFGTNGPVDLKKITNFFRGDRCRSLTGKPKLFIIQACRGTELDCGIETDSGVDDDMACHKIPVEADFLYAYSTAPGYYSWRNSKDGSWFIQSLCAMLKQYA
Assay [4] is described as follows: luciferase luminescence interference by compounds, confirmation, artefact control for SENP inhibitor project, biochemical, single concentration, SENP8 reaction pre-completed (AID 488919;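 active = mean inhibition above about 50% when retested at one dose, limit read from the data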;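 also: plate controls were DMSO wells with completed reaction for no effect and substrate without enzyme for full effect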). As to conditions: Pre-incubated SENP8/Z-RLRGG-aminoluciferin, at 12.5 µM, stronger effect = higher value.
Assay [5] in a line: Apaf-1 inhibitors, single-dose retest, confirmation, biochemical, fluorescence, DEVD-Rh110, 20 µM (AID 504614;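 active = mean inhibition of at least 40% at 20 µM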;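 also: plate controls were DMSO wells for no effect and DEVD-CHO caspase inhibitor control wells for full effect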). As to conditions: reconstituted apoptosome, caspase-3 DEVD-Rh110 fluorescence; at 20 µM; stronger effect = higher value.
A short description of assay [6]: Rh110 fluorescence interference by putative Apaf-1 inhibitors, confirmation, artefact control for Apaf-1 inhibitor project, biochemical, 20 µM (AID 504615;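 active = signal rise of 40% or more at 20 µM, treated as a fluorescence artifact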). The note with it: quenched caspase reaction, at 20 µM, stronger effect = higher value.

The other results are listed elsewhere or left out. A number with no mark means an inactive call. Active and inactive are the calls of the source.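 The calls were made as follows, unless noted: active = mean inhibition above about 50% in the one-dose retest (limit read from the data); inactive = the rest.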

Sequence of Sentrin-specific protease 6 (Homo sapiens) (Q9GZR1 628-1112 limits assumed): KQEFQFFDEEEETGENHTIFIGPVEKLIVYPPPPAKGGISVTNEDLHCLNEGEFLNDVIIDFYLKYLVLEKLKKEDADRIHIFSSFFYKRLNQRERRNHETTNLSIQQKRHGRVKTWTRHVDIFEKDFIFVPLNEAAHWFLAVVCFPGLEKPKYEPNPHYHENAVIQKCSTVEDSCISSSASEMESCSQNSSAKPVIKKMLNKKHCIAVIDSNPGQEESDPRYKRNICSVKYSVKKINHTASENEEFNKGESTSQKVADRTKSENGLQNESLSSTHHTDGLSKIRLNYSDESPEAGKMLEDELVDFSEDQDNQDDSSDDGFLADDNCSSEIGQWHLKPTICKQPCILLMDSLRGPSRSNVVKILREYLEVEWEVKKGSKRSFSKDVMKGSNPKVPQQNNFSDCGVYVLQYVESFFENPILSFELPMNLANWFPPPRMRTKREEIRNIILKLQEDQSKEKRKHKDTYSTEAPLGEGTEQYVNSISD
Sequence of Sentrin-specific protease 8 (Homo sapiens) (Q96LD8 whole entry, looked up): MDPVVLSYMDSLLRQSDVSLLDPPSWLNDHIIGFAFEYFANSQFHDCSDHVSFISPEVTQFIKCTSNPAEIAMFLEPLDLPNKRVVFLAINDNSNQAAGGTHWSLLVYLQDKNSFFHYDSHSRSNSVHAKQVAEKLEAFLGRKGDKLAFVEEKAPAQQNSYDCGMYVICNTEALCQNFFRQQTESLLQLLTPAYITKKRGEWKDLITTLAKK

For the compound `CCNc1nc(N)nc(Oc2ccc(OCC)nn2)n1`, the inhibition is 6.2% in assay [1]; 8.1% in assay [2]; -2% in assay [3]; 3.8% in the assay with Caspase-3 (Homo sapiens); 0.2% in assay [4].
Taken in the same sequence, the figures for `COc1ccccc1NC(=O)c1ccc(N2CC3CC(C2)c2cccc(=O)n2C3)c(NC(=O)c2cccnc2)c1` (stereo not given) were 8.2%, 5.2%, 12.1%, 8.9% and 3.7%.
Regarding `COC(=O)c1sc(NC(=O)c2ccc(OC)cc2OC)nc1C`, the inhibition is 56.9% (active) in assay [1]; 34.4% in assay [2]; 22.1% in assay [3]; 66.4% (active) with Caspase-3 (Homo sapiens); -5.6% in assay [4].
For `c1ccc2sc(NN=C3CCCC3)nc2c1`, in that order: 86.8% (active), 85.9% (active), 98.8% (active), 88% (active) and 15.5%.
Taken in the same sequence, the figures for `O=C(Nc1ccccc1)c1ccc(NC(=O)c2cccs2)cc1` were -8.2%, -4.8%, 0.7%, 38.2% and -1.7%.
For `Cc1ccc(-n2ncc3c(Nc4cccc(C(=O)O)c4)ncnc32)cc1`, the inhibition in assay [1] was 93.9% (active); in assay [2] it was 98.1% (active); in assay [3], 102% (active); in the assay with Caspase-3 (Homo sapiens), 44.3%; in assay [4] it was 83.5% (active).
Taken in the same sequence, the figures for `O=C(OCc1ccccc1F)c1ccc2c(c1)OCCO2` were 87.8% (active), 88.5% (active), 98.8% (active), 74.5% (active) and 78.6% (active).
For `N/C(=N\OC(=O)CCC1CCCCC1)c1ccccn1`, in that order: 88.5% (active), 88.3% (active), 98.2% (active), 90.7% (active) and 43.5%.
`C/C(=N\NC(=O)CNc1cccc2ccccc12)c1ccc(Br)s1`: the inhibition in assay [1] is -9.7%; in assay [2], -9.8%; in assay [3], -3.4%; with Caspase-3 (Homo sapiens), -2.4%; in assay [4], -7.4%; in assay [5], 13.9%. Also, in assay [6], the activation (fluorescence interference) is 3.87%.
For `Cc1ccc(S(=O)(=O)C(C#N)c2nc3ccccc3nc2N2CCCC2)cc1C` (stereo not given), the inhibition in assay [1] is 6.9%; in assay [2], 9.5%; in assay [3], 4.3%; with Caspase-3 (Homo sapiens) it was 4.2%; in assay [4], 3%.
`Cc1ccc(C(=O)N/N=C\c2cc(Br)c(Br)o2)cn1`: the inhibition was 3.5% in assay [1]; 12.7% in assay [2]; 8.1% in assay [3]; 12.1% in the assay with Caspase-3 (Homo sapiens); -0.7% in assay [4]; 4.66% in assay [5]. Moreover, the activation (fluorescence interference) in assay [6] was -11.2%.
For `O=[N+]([O-])c1ccccc1N/N=C1\CCc2ccccc21`, the inhibition in assay [1] was -9.3%; in assay [2] it was -5.8%; in assay [3], -10.4%; with Caspase-3 (Homo sapiens), 0.7%; in assay [4], -0.8%.
Taken in the same sequence, the figures for `Fc1ccc(COc2ccc(-c3nnco3)cc2)cc1` were 29%, 60.4% (active), 85.8% (active), 67.9% (active) and 65.6% (active).
For `O=C(NCc1ccccn1)c1c(O)c2c([nH]c1=O)CCCC2`, in that order: -0.6%, 0.3%, -5.1%, -3.9% and -3.1%.
Taken in the same sequence, the figures for `O=c1c2c(nc3n1CCCCC3)sc1c(O)cccc12` were 53.6% (active), 49.2%, 75.5% (active), 59.4% (active) and 61.9% (active).
Turning to `C/C(=N\NC(=O)c1ccc(C)cc1)C1C(=O)c2ccccc2C1=O`, the inhibition is 92.6% (active) in assay [1]; 93.5% (active) in assay [2]; 100% (active) in assay [3]; 92.7% (active) in the assay with Caspase-3 (Homo sapiens); 94.1% (active) in assay [4].
For `Nc1ccc(-c2nnc(-c3ccc(-c4ccccc4)cc3)o2)cc1`, in that order: 11.8%, 10.8%, 32.4%, 6.5% and -0.8%.
For `Cc1ccc(C(=O)O/N=C(\N)c2ccccn2)cc1Cl`, in that order: 38.5%, 81.3% (active), 27.2%, 53.7% (active) and 50.2% (active).
For the compound `N#Cc1c(N2CCCCC2)nc(N)c2c(N)nc(SCC(=O)O)cc12`, the inhibition in assay [1] was 11.2%; in assay [2], 72.6% (active); in assay [3], 61.9% (active); in the assay with Caspase-3 (Homo sapiens), 0.8%; in assay [4], -0.2%; in assay [5] it was 31.3%. The activation (fluorescence interference) in assay [6] is 7.18%.
With `Cc1cc(N=Nc2ccc3ccccc3c2)ccc1O`, the inhibition in assay [1] is 98.3% (active); in assay [2] it was 98.9% (active); in assay [3], 102% (active); with Caspase-3 (Homo sapiens), 85.7% (active); in assay [4] it was 76.6% (active).
As to `Oc1ccc(N=Cc2sc3ccccc3c2Cl)cc1`, the inhibition was -10.7% in assay [1]; -2.2% in assay [2]; 49.3% in assay [3]; 1.9% with Caspase-3 (Homo sapiens); 20.8% in assay [4]; 14.4% in assay [5]. In assay [6], the activation (fluorescence interference) is 5.12%.
As for `COc1ccc(/C=C2/SC(=O)N(CCCCCC(=O)Nc3ccccc3C(=O)O)C2=S)cc1`, the inhibition in assay [1] was -4.2%; in assay [2], 0.2%; in assay [3] it was 2.7%; in the assay with Caspase-3 (Homo sapiens), -3.8%; in assay [4], 8.6%.
On to `Cc1[nH][nH]c(=O)c1C(c1ccc(-c2ccc(Cl)cc2)o1)c1c(C)[nH][nH]c1=O`, for which the inhibition is -6.8% in assay [1]; 16% in assay [2]; 2.9% in assay [3]; 7.2% in the assay with Caspase-3 (Homo sapiens); 1.7% in assay [4]; 18% in assay [5]. Moreover, the activation (fluorescence interference) in assay [6] is -1.73%.
